According to the supplement of paper PMC6555819:

Columns and labels:
Test in all cases: PBM binding z-score (relative to random genomic background probes); higher = stronger binding; sequences stand for … in GC…GCGATTGACAGCGTAGAATGAAGG
[1] = system: FXR:RXRa (NR concentration 270 nM, RXRa partner concentration 90 nM)
In short: (§1)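 Ligand-free nuclear receptor dimers were bound for 1 h to custom Agilent 4×180K protein-binding microarrays. Detection used antibodies against each partner (one per run). Binding z-scores rest on regression-normalized fluorescence, with random background probes as the reference.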

[2] = system: LXRa:RXRa (NR concentration 270 nM, RXRa partner concentration 90 nM)
In short: as §1

[3] = system: LXRa homodimer (NR concentration 270 nM)
In short: as §1

[4] = system: LXRb:RXRa (NR concentration 270 nM, RXRa partner concentration 90 nM)
In short: as §1

[5] = system: LXRb homodimer (NR concentration 270 nM)
In short: as §1

[6] = system: PPARa:RXRa (NR concentration 270 nM, RXRa partner concentration 90 nM)
In short: as §1

[7] = system: PPARg:RXRa (NR concentration 180 nM, RXRa partner concentration 90 nM)
In short: as §1

[8] = system: PPARg:RXRa 270nM:90nM, anti-RXR (NR concentration 270 nM, RXRa partner concentration 90 nM)
In short: as §1

[9] = system: PPARg:RXRa 30nM:10nM, anti-RXR (NR concentration 30 nM, RXRa partner concentration 10 nM)
In short: as §1

[10] = system: PPARg:RXRa 90nM:30nM, anti-RXR (NR concentration 90 nM, RXRa partner concentration 30 nM)
In short: as §1

[11] = system: PPARg:RXRa DBDmut IVT, anti-RXR (DBD mutation: RXRa K156A/R161A, NR concentration 270 nM, RXRa partner concentration 90 nM)
In short: as §1

[12] = system: PPARg:RXRa IVT, anti-PPARg (NR concentration 270 nM, RXRa partner concentration 90 nM)
In short: as §1

[13] = system: PPARg DBDmut:RXRa IVT, anti-PPARg (DBD mutation: PPARg1 K132A/R137A, NR concentration 270 nM, RXRa partner concentration 90 nM)
In short: as §1

[14] = system: PPARg DBDmut IVT, anti-PPARg (DBD mutation: PPARg1 K132A/R137A, NR concentration 270 nM)
In short: as §1

[15] = system: PPARg homodimer (NR concentration 180 nM)
In short: as §1

[16] = system: PXR:RXRa (NR concentration 270 nM, RXRa partner concentration 90 nM)
In short: as §1

[17] = system: PXR homodimer (NR concentration 270 nM)
In short: as §1

[18] = system: RARa:RXR (NR concentration 270 nM, RXRa partner concentration 90 nM)
In short: as §1

[19] = system: RARa homodimer (NR concentration 270 nM)
In short: as §1

[20] = system: RARb:RXRa (NR concentration 270 nM, RXRa partner concentration 90 nM)
In short: as §1

Sequence	PBM binding z-score [1]	PBM binding z-score [2]	PBM binding z-score [3]	PBM binding z-score [4]	PBM binding z-score [5]	PBM binding z-score [6]	PBM binding z-score [7]	PBM binding z-score [8]	PBM binding z-score [9]	PBM binding z-score [10]	PBM binding z-score [11]	PBM binding z-score [12]	PBM binding z-score [13]	PBM binding z-score [14]	PBM binding z-score [15]	PBM binding z-score [16]	PBM binding z-score [17]	PBM binding z-score [18]	PBM binding z-score [19]	PBM binding z-score [20]
AGAATGACGTTATACGTAGATCAGGGAAGAAAGT	-0.751	-0.685	-0.265	-0.753	-0.294	-0.611	0.583	-0.509	-0.197	-0.37	-1.31	-0.2	0.276	1.24	-0.321	-0.696	0.0404	-0.492	-0.733	-0.573
CTTCGGAGGACAGAAGGTCAGAGCTGTCCGCTTT	1.6	1.84	-0.0247	0.975	-0.772	1.85	-0.0897	1.07	-0.905	0.484	0.227	0.203	-0.826	-2.02	1.51	1.56	-0.691	2.18	-0.152	3.17
ACTAGCAGGCCAAGGGTCCCTCAAGATTAGTCCG	-0.253	-0.502	-0.631	-0.64	-1.13	1.09	2.3	4.09	1.73	3.84	0.0687	0.882	-0.919	-0.963	-0.0936	-0.598	-0.427	-0.327	-1.05	0.381
TCATATAGGTAAACTGGTGAAAGTCCGTAAGTTA	0.534	0.478	0.129	0.808	-0.0343	1.05	0.842	2.31	3.92	3.07	3.83	2.69	1.43	1.35	0.515	0.463	0.739	0.446	1.61	0.361
CCGATTGGGGCAAGGTTACCATAACGCACAGCCA	0.189	0.481	-0.246	0.649	-1.05	1.28	1.44	1.49	0.0472	0.943	1.32	1.29	-0.839	-0.45	0.0331	0.36	-0.458	0.793	-0.365	1.67
TAGCCTAGGTCATGGTCCAGTATACCACGCGAAC	3.98	3.17	0.367	2.57	-0.0302	3.96	3.3	3.12	0.835	1.94	2	3.39	0.0262	-0.185	0.886	1.64	-0.02	2.35	-0.386	3.78
